# HPGD inh – qHTS Assay for Inhibitors of HPGD (15-Hydroxyprostaglandin Dehydrogenase); AID 894, 2007; purified HPGD, NADH fluorescence kinetic, PGE2 substrate; Potency, µM, for the others: at the top dose activity change, negative = inhibition, actives largely listed as inhibitors; 4.3% of 150,000 active; further: potency means the concentration at half of the fitted maximal effect
# Target sequence (P15428 whole entry, looked up): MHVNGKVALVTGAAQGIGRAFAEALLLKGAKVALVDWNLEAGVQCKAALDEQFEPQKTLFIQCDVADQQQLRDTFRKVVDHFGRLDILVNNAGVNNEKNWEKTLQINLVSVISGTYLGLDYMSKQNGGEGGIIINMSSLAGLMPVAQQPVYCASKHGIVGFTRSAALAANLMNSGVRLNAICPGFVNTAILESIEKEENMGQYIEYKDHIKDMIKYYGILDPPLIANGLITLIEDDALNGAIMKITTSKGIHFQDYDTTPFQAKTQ
#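 20 nM HPGD preincubated 15 min at room temperature with compound in 50 mM Tris-HCl pH 8, 0.01% Tween 20. Started with 1 mM NAD+ and 30 uM prostaglandin E2; NADH fluorescence (360/450 nm) read 5 times over 30-s intervals, last minus first.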
# PNC inhibitor – High Content Assay for Compounds that inhibit the Assembly of the Perinucleolar Compartment | AID 2417, 2010 | 3.1% of 140,000 active | activity change (PNC), negative = inhibition, % at 10 µM | PC3M PTB-GFP, PNC prevalence imaging, 16 h; active compounds read low;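 active means readout at or below -70, meaning at least 70% loss of cells showing the perinucleolar compartment, a nuclear body marking cancer cells; inconclusive means readout between -30 and a set limit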;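 further: plate controls were DMSO wells for no effect and camptothecin positive control wells for full effect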
#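 Compounds are pinned in duplicate onto adhered PC3M cells stably expressing GFP-tagged PTB and incubated 16 h at 37 C. Cells are then fixed, nuclei stained with Hoechst, and PNC-positive cells counted.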
# ALDH1A1 inh – qHTS Assay for Inhibitors of Aldehyde Dehydrogenase 1 (ALDH1A1) | Aldehyde dehydrogenase 1A1 (Homo sapiens), P00352 | Purified ALDH1A1, NADH fluorescence, propionaldehyde substrate | Potency, µM (titrated, usually from 75.3 µM), inactives show top-dose activity, negative = inhibition, usual class: inhibitors | 7.3% of 220,000 active | AID 1030, 2008;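 further: potency means the concentration at half of the fitted maximal effect; plate controls were no enzyme wells and a reference inhibitor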
# JMJD2E inh – qHTS Assay for Inhibitors of Human Jumonji Domain Containing 2E (JMJD2E) | Lysine-specific demethylase 4E (Homo sapiens), B2RXH2 | AID 2147, 2009 | 1.6% of 230,000 active | Potency, µM (highest dose often 57.1 µM), for inactives: top-dose activity change, negative = inhibition, hits mostly inhibitors | JMJD2E catalytic domain, FDH-coupled NADH fluorescence (FDH is formaldehyde dehydrogenase);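 further: potency means the concentration at half of the fitted maximal effect; 0% = wells with enzyme and -100% = buffer wells without enzyme; nearly all actives have a fitted effect of over 50% in size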
# Target sequence (B2RXH2 1-337 limits assumed): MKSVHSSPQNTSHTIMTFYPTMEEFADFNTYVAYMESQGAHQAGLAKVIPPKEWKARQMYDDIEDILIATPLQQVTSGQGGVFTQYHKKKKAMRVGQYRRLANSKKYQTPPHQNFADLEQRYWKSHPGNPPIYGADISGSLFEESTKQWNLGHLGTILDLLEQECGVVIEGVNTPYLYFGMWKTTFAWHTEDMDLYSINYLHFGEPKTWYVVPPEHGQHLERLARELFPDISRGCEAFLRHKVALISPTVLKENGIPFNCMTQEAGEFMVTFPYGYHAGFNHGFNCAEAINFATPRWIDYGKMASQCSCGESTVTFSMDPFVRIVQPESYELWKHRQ
# * hit, by the source's call; ? = inconclusive; · = not tested or not shown; ! = a repeat was not active; [ ] = dose if it differs, or a comment. The list is not random: actives were taken first. Their share in the collection is about 11%. Unless noted, the call rests on the fitted dose curve; in most records, active means well fitted inhibition curve with a large enough effect (not every such curve was filed as active); inconclusive means small, poorly fitted or top-dose-only effect, or another doubt; inactive means no such curve, though single readings can be large or run the other way. Unless noted, on the % scale 0 is the no-effect control and ±100 the full control effect.
SMILES,HPGD inh,PNC inhibitor,ALDH1A1 inh,JMJD2E inh
O=C(Nc1ccsc1C(=O)N1CCCC1)c1ccccc1,·,·,-12.2%,0.6%
O=c1c2ccccc2nnn1CSc1ccccc1,-8.1%,?,-10.6%,2.0%
CC1=C(SCCC#N)S/C(=C2\SC(C)=C(SCCC#N)S2)S1,17.8µM*,37.6,5.01µM*,-1.3%
Cc1cc(C)cc(NC(=S)N(CCN(C)C)Cc2cccs2)c1,·,·,-14.4%,-4.6%
CCOc1ccc(-n2cnnn2)cc1S(=O)(=O)Nc1c(C)cccc1C,14.1µM*,?,6.1%,-6.5%
CC1CCCC(C)N1C(=O)Cn1c(SCC(=O)Nc2ccc3c(c2)OCO3)nc2ccccc21 (configuration not stated),-15.2%,?,5.01µM*,12.7%
Cc1cc(C)cc(N2C(=O)CC(Sc3ncn[nH]3)C2=O)c1 (configuration not stated),·,·,2µM*,1.26µM*
CCOC(=O)C1=C(C)NC(=O)NC1c1ccc(OC(=O)c2ccco2)cc1 (configuration not stated),-10.1%,15.7,0.9%,5.6%
COc1cccc(C(c2sc3ncnn3c2O)N2CC(C)OC(C)C2)c1 (configuration not stated),-9.7%,7.1,0.355µM*,0.2%
Cc1c(C(=O)NCc2ccc3c(c2)OCO3)oc2ccc(S(=O)(=O)N3CCCCC3)cc12,-15.5%,-4.3,-3.0%,?
COc1ccc(CC(=O)Nc2nc3ccc(F)cc3s2)cc1S(=O)(=O)N1CCOCC1,-5.6%,?,20µM*,-3.8%
Cc1ccc(NC(=S)Nc2cccc3cnccc23)cc1,·,·,12.6µM*,?
C#CCNC(=O)C1=C[C@H](c2ccc(C(F)(F)F)cc2)C[C@H](OCCCCO)O1,·,·,-3.4%,?
Cc1ccccc1N(CC(=O)O)S(C)(=O)=O,-10.2%,-103.7*,5.0%,-18.8%
CCOC(=O)CNC(=O)CSc1nc(-c2ccc(OC)cc2)ns1,·,·,?,-13.0%
O=C(COC(=O)c1cccc(C(=O)OCC(=O)NC2CC2)n1)NC1CC1,·,·,-12.3%,-4.0%
Cc1ccc(N(C(=O)c2snc(C(N)=O)c2N)C(C(=O)NCCC(C)C)c2ccco2)cc1 (configuration not stated),·,·,15.4%,9.1%
CN(C)C(=O)c1ccc(-c2cncnc2NCCc2cnc[nH]2)cc1,·,·,-1.4%,·
CC(=O)c1ccc(OCCCN2CCCCC2)cc1,-7.7%,29.6,-14.0%,?
Cc1ccc(Oc2ncccc2N)c2c1CCC2,·,·,·,-14.6%
O=C(NCc1ccccc1)c1ccc(S(=O)(=O)N2CCCC2)cc1,3.3%,?,?,-4.4%
O=C(O)c1ccc(N/N=C/c2ccc(OC(=O)c3ccccc3Cl)cc2)cc1,25.1µM*,?,3.3%,-19.5%
COc1ccc(-n2c(=O)c(-c3cc(F)cc(F)c3)nc3cncnc32)cc1,·,·,11.5%,·
NC(=O)c1ccc(-n2nnnc2SCC(=O)c2ccc(O)c(O)c2)cc1,·,·,?,0.708µM*
COC(=O)CN1C(=O)C(O)(CC(=O)c2ccc(Br)cc2)c2ccccc21 (configuration not stated),-3.6%,-7.9,0.355µM*,-0.7%
SMILES,HPGD inh,PNC inhibitor,ALDH1A1 inh,JMJD2E inh
COc1ccccc1C(c1nnnn1C(C)(C)C)N1CCN(C(=O)c2ccco2)CC1 (configuration not stated),1.6%,-11.7,25.1µM*,1.8%
CC(C)CCSc1nc2c(c(=O)[nH]c(=O)n2C)n1CCCc1ccccc1,?,26.8,0.6%,-3.9%
O=C(CN1CCCCCCC1)N/N=C/c1ccccc1F,31.6µM*,?,?,-8.8%
CC(=O)c1ccc(N2CCN(CC(=O)Nc3cc(C)on3)CC2)cc1,·,·,0.7%,-8.7%
CN(Cc1ccccc1)C(=O)CSc1cc(=O)n(C)c2ccccc12,·,·,12.5%,?
Cc1ccc(CNC(=O)[C@H](C)[C@H]2C[C@]2(C)[C@H](NC(=O)OCc2ccccc2)c2ccccc2)o1,25.1µM*!,-12.8,14.1µM*!,-3.9%
O=C1C2=CC[C@@H]3C(=O)N(c4ccc(F)cc4F)C(=O)[C@H]3[C@H]2[C@H](O)[C@H]2O[C@H]12,·,·,-5.6%[13.5 µM],·
O=C(CSc1nnc2c(n1)[nH]c1ccccc12)Nc1ccc(N2CCOCC2)cc1,·,·,22.4µM*,-23.7%
Cc1ccccc1OCCn1cnc2cc([N+](=O)[O-])ccc2c1=O,·,·,?,-1.0%
Cc1ccc(C)c(-n2nnnc2SCC(=O)c2ccc3c(c2)NC(=O)CO3)c1,-26.9%,-11.3,0.631µM*,7.0%
COc1ccnc(Oc2ccccc2)c1C(N)=O,·,·,2.3%,2.2%
Cn1c(-c2ccc3c(c2)OCO3)cnc1NC(=O)CCC(=O)NCCc1ccccc1,-20.6%,-13.0,1.5%,?
Cc1ccc(-c2nnc(CSc3nc4cc5c(cc4cc3C)OCO5)o2)cc1,17.8µM*,32.8,-11.1%,-11.1%
Cc1cc(C)cc(NC(=S)NCC2CCCO2)c1 (configuration not stated),14.1µM*,?,-9.4%,4.8%
S=C1N[C@H](c2ccccc2)N[C@H](c2ccccc2)S1,?,·,3.16µM*,·
NNC(=O)c1ccc[n+](CCc2ccccc2)c1,-6.9%,·,0.7%[13.5 µM],·
COC(=O)c1ccc(CSc2cc(C)c3cc(C)cc(C)c3n2)o1,·,·,12.6µM*,-26.3%
CC1(C)Oc2ccc(C#N)cc2[C@@H](OC2=CC(=O)CC2)[C@@H]1O,·,·,2.4%,·
O=C(N/N=C/c1ccc(N2CCOCC2)s1)c1ccccc1Cl,·,·,15.8µM*,-16.5%
Cc1cc(C)c(C(=O)C2OC(=O)C(C)(C)C(=O)C2(C)C)c(C)c1 (configuration not stated),-9.8%,24.1,3.0%,-12.8%
O=S(=O)(c1ccccc1)c1cccc(S(=O)(=O)N2CCCCC2)c1,-11.0%,-3.2,2.24µM*,5.1%
COc1ccc(NC(=O)N2CC3(CCN(C(=O)c4ccco4)CC3)C2)cc1,-3.9%,·,15.8µM*,·
